Read-out in experiment [1]: UDP glucuronosyltransferase (UGT1A6), UGT1A6 (gene 54578)
The experiment is described as follows: LTEA_HepaRG_UGT1A6: Life Technologies and Expression Analysis (LTEA) Assay for UDP glucuronosyltransferase (UGT1A6) using HepaRG (AID 2283539; active means hit-call score of the fitted dose curve at least 0.9, where 1 is the maximum; inactive means score below 0.9). The following applies: mRNA level, 48 h; actives raise or lower the signal. The method, boiled down:
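Differentiated HepaRG cells, ~100,000/well, were exposed for 48 h in serum-free induction medium with 0.5% DMSO to 8-point half-log series topping at 100 uM, in duplicate. mRNA measured by Fluidigm TaqMan qRT-PCR, normalized to ACTB, GAPDH and POLR2A.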

Read-out in experiment [2]: X-box binding protein 1 (XBP1), XBP1 (gene 7494)
Description: LTEA_HepaRG_XBP1: Life Technologies and Expression Analysis (LTEA) Assay for X-box binding protein 1 (XBP1) using HepaRG (AID 2283540; active means hit-call score of the fitted dose curve at least 0.9, where 1 is the maximum; inactive means score below 0.9). The note with it: mRNA level, 48 h; actives raise or lower the signal. In short, it runs like this:
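Differentiated human HepaRG cells in serum-free induction medium exposed 48 h in duplicate to eight half-log concentrations up to 100 uM in 0.5% DMSO. XBP1 mRNA measured by Fluidigm TaqMan qRT-PCR, normalized to ACTB, GAPDH, POLR2A; bidirectional fitting against DMSO.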

Experiment [3] is described as follows: LTEA_HepaRG_LDH_cytotoxicity: Cytotoxicity Assessment in the Life Technologies and Expression Analysis (LTEA) Assay (AID 2283563). The method, boiled down: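 Differentiated HepaRG cells in serum-free induction medium, exposed 48 h in duplicate to 8 half-log concentrations up to 100 uM in 0.5% DMSO. Cytotoxicity from LDH measured in spent medium, fit relative to DMSO.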

The nature of experiment [4]: TOX21_p53_BLA_p2_viability: Viability Assessment in the Tox21 HCT-116 p53 Agonism Beta-lactamase Assay, Phase 2 (AID 2283591).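 Further: compound exposure lasted 16 h at 37 °C; actives lower the ATP signal meaning cytotoxicity.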 In short, it runs like this: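 Cytotoxicity readout: CellTiter-Glo ATP luminescence, 30 min at room temperature, after the beta-lactamase read. Cells were HCT116 exposed 16 h at 37C to compounds pin-transferred at 217-fold dilution from DMSO stocks.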

In experiment [5] the target is Cellular tumor antigen p53 (Homo sapiens) (UniProt P04637). Description: TOX21_p53_BLA_p2_ratio: Tox21 HCT-116 p53 Agonism Beta-lactamase Assay, Ratio, Phase 2 (AID 2283592). The method, boiled down:
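HCT-116 cells with p53-responsive beta-lactamase reporter, 4000 cells/well, preincubated 5 h, then compound in DMSO (217-fold dilution) for 16 h at 37C. CCF4-AM substrate 2 h at room temperature; 460/530 nm emission ratio fitted upward versus DMSO.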

A short description of experiment [6]: TOX21_p53_BLA_p3_viability: Viability Assessment in the Tox21 HCT-116 p53 Agonism Beta-lactamase Assay, Phase 3 (AID 2283593).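 Further: cells exposed to compound for 16 h before reading.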 The method, boiled down: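 Cellular ATP was quantified by CellTiter-Glo luminescence, read after 30 min at room temperature. Beforehand, HCT116 cells (4000/well) received compound 5 h post-seeding, 217-fold diluted from DMSO, then incubated 16 h at 37C.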

The target in experiment [7] is Cellular tumor antigen p53 (Homo sapiens) (UniProt P04637). The experiment is described as follows: TOX21_p53_BLA_p3_ratio: Tox21 HCT-116 p53 Agonism Beta-lactamase Assay, Ratio, Phase 3 (AID 2283596). In short, it runs like this: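 HCT116 p53-bla cells (4000/well) given compound in DMSO (217-fold dilution) after 5 h, incubated 16 h at 37C. CCF4-AM substrate 2 h at room temperature; 460/530 nm emission ratio, gain fitted against DMSO.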
Cellular tumor antigen p53 (Homo sapiens), sequence (P04637 whole entry, looked up): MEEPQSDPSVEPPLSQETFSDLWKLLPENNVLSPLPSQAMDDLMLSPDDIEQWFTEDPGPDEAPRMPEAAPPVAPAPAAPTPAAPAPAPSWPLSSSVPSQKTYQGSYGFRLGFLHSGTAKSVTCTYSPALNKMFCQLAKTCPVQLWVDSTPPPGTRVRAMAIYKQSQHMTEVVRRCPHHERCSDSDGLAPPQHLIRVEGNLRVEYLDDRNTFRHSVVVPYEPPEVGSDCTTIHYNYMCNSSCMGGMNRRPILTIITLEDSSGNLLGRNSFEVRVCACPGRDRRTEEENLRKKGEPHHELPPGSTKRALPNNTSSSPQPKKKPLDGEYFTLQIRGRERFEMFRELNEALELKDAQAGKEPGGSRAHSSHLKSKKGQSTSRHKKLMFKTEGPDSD

Experiment [8] can be described thus: TOX21_p53_BLA_p4_viability: Viability Assessment in the Tox21 HCT-116 p53 Agonism Beta-lactamase Assay, Phase 4 (AID 2283597).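 Further: hits lower the luminescence signal meaning cytotoxicity.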 In short, it runs like this:
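HCT-116 p53-bla cells, 4000/well, dosed after 5 h attachment and incubated 16 h at 37 °C, 5% CO2. Viability from CellTiter-Glo ATP luminescence after 30 min at room temperature, taken after the beta-lactamase read; loss of signal indicates cytotoxicity.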

For experiment [9], the target named is Cellular tumor antigen p53 (Homo sapiens) (UniProt P04637). Description: TOX21_p53_BLA_p5_ratio: Tox21 HCT-116 p53 Agonism Beta-lactamase Assay, Ratio, Phase 5 (AID 2283599). In short, it runs like this:
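Beta-lactamase reporter ratio (blue 460 nm over green 530 nm, 405 nm excitation) after 2 h CCF4-AM loading, in HCT-116 cells exposed 16 h at 37 C to compounds pinned at 217-fold dilution. Increases relative to DMSO baseline scored.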

Experiment [10] has the same target. The experiment is described as follows: TOX21_p53_BLA_p4_ratio: Tox21 HCT-116 p53 Agonism Beta-lactamase Assay, Ratio, Phase 4 (AID 2283601). In short, it runs like this: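 Signal is the blue/green (460nm/530nm) ratio of cleaved versus uncleaved CCF4-AM substrate, read after 2 h substrate loading. Cells were HCT116 carrying the p53-responsive beta-lactamase reporter, dosed 16 h at 37C, 5% CO2; CellTiter-Glo measured in parallel.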

Experiment [11] in a line: Tanguay_ZF_120hpf_MORT_legacy: (Legacy) Oregon State University Tanguay Lab 120 Hour Post-fertilization zebrafish Assay for Mortality (AID 2283633). The method, boiled down:
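Dechorionated Tropical 5D wild-type zebrafish embryos, one per well from 6 hpf, static exposure in 0.64% DMSO at 28C until 120 hpf. Mortality scored as binary by brightfield microscopy at 24 and 120 hpf.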

Experiment [12] in a line: Tanguay_ZF_120hpf_YSE_legacy: (Legacy) Oregon State University Tanguay Lab 120 Hour Post-fertilization zebrafish Assay for Yolk Sac Edema (AID 2283634). The method, boiled down:
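Dechorionated Tropical 5D wild-type zebrafish embryos were exposed statically, one per well, from 6 to 120 hpf at 28C in 0.64% DMSO. Yolk sac edema was scored present/absent by brightfield at 120 hpf, and dead embryos were excluded.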

A short description of experiment [13]: Tanguay_ZF_120hpf_AXIS_legacy: (Legacy) Oregon State University Tanguay Lab 120 Hour Post-fertilization zebrafish Assay for Body Axis Malformation (AID 2283635). In short, it runs like this:
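Dechorionated wild-type Tropical 5D zebrafish embryos, one per well, statically exposed from 6 hpf to 120 hpf at 28C in 0.64% DMSO final. Body axis malformation scored present/absent by brightfield microscopy at 120 hpf; dead embryos excluded.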

Experiment [14] can be described thus: Tanguay_ZF_120hpf_EYE_legacy: (Legacy) Oregon State University Tanguay Lab 120 Hour Post-fertilization zebrafish Assay for Eye Malformation (AID 2283636). The method, boiled down:
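Read-out is binary presence or absence of eye malformation, scored by brightfield microscopy at 120 hpf. Single larvae were exposed from 6 hpf in embryo medium containing 0.64% DMSO, with DMSO as baseline.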

Experiment [15] is described as follows: Tanguay_ZF_120hpf_JAW_legacy: (Legacy) Oregon State University Tanguay Lab 120 Hour Post-fertilization zebrafish Assay for Jaw Malformation (AID 2283638).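 On AC50: active means more embryos with jaw malformation than DMSO controls.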 In short, it runs like this:
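Dechorionated Tropical 5D wild-type zebrafish embryos, one per well, exposed statically from 6 hpf to 120 hpf at 28C in 0.64% DMSO. Jaw malformation was scored by brightfield microscopy as present or absent. It was not scored in dead embryos.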

The nature of experiment [16]: Tanguay_ZF_120hpf_OTIC_legacy: (Legacy) Oregon State University Tanguay Lab 120 Hour Post-fertilization zebrafish Assay for Otic Vesicle Malformation (AID 2283639). The method, boiled down: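 Otic vesicle malformation is read as a yes/no morphology call at 120 hpf. Exposure is static at 28C with 0.64% (vol/vol) DMSO; embryos that die are excluded from non-mortality endpoints.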

A short description of experiment [17]: Tanguay_ZF_120hpf_PE_legacy: (Legacy) Oregon State University Tanguay Lab 120 Hour Post-fertilization zebrafish Assay for Pericardial Edema (AID 2283640). The method, boiled down:
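Tropical 5D wild-type zebrafish embryos were statically exposed until 120 hpf at 28C, with 0.64% DMSO final. Pericardial edema was scored by brightfield as present or absent; endpoints were not scored in dead embryos.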

The nature of experiment [18]: ATG_XTT_Cytotoxicity: Cytotoxicity Assessment in the Attagene TRANS-FACTORIAL HepG2 Assay (AID 2283584). The method, boiled down: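 HepG2 cells transiently transfected with GAL4-UAS multiple reporter units, dosed 24 h; cytotoxicity read by XTT as loss of signal versus DMSO baseline.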
Experiment [19] is described as follows: Tanguay_ZF_120hpf_SNOU_legacy: (Legacy) Oregon State University Tanguay Lab 120 Hour Post-fertilization zebrafish Assay for Snout Malformation (AID 2283637). In short, it runs like this:
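Snout malformation read as a yes/no call on brightfield images of 120 hpf larvae (Tropical 5D strain). Static exposure began at 6 hpf on dechorionated embryos in 0.64% DMSO, with gain of signal analysed versus DMSO controls.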

The nature of experiment [20]: TOX21_p53_BLA_p5_viability: Viability Assessment in the Tox21 HCT-116 p53 Agonism Beta-lactamase Assay, Phase 5 (AID 2283600). In short, it runs like this: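 HCT-116 p53 beta-lactamase reporter cells, 4000/well, were exposed to compound (pin transfer, 217-fold dilution) for 16 hours at 37C. Cellular ATP was read by CellTiter-Glo luminescence after 30 min at room temperature.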

Experimental findings from PubChem BioAssay (EPA / NIEHS) are described below.

Structures are written as SMILES. Several values for one entry are separate records, joined by “and”; a condition that tells them apart may be missing. Equal values may be shown once. Inconclusive results are not listed. Activity calls are given as the source filed them. How the source made its calls, unless noted: active means hit-call score of the fitted dose curve at least 0.9, where 1 is the maximum; inconclusive means response in the unintended direction; inactive means score below 0.9.

Regarding `COCCOC[C@H](CC1(C(=O)NC2CCC(C(=O)O)CC2)CCCC1)C(=O)Oc1ccc2c(c1)CCC2` (some centres not stated), the result in experiment [1], in experiment [2], in [3], in [4], in experiment [5] and in [6] was inactive. The outcome in experiment [7], in experiment [8], in experiment [9], in [10], in [11] and in experiment [12] was inactive. Besides, the call in experiment [13], in experiment [14], in experiment [15], in experiment [16] and in [17] was inactive.
For the compound `COc1cccc2c1C(=O)c1c(O)c3c(c(O)c1C2=O)C[C@@](O)(C(=O)CO)C[C@@H]3O[C@H]1C[C@H](N)[C@H](O)[C@H](C)O1`, the call in experiment [18], in experiment [4] and in experiment [6] was inactive. In addition, the AC50 (as a rule, the concentration giving half of the maximal activity seen) was 98.2 nM (active) and 390 nM (active) in experiment [5]; 0.401 µM (active) in [7]; 238 nM (active) and 422 nM (active) in [9]; 211 nM (active) and 437 nM (active) in [10].
As to `NCCO`, the compound was classed as inactive in experiment [1], in [2], in experiment [3], in experiment [5], in [7] and in experiment [9]. Also, the outcome in experiment [10], in experiment [11], in experiment [12], in experiment [13], in experiment [14] and in [15] was inactive. In addition, the result in [17] was inactive.
Consider `NC(=O)Cn1c(=O)cc(CCN2CCN(c3nccc4sccc34)CC2)c2ccc(F)cc21`, for which the AC50 is 34.6 µM (active) in experiment [1] and 77 µM (active) in [2]. For the same compound, the result in experiment [3], in experiment [5], in experiment [6], in experiment [8], in experiment [11] and in experiment [12] was inactive. For the same compound, the outcome in experiment [13], in [14], in experiment [15], in [16] and in [17] was inactive.
In the case of `COc1cc(S(=O)(=O)O)c(C)cc1N=Nc1c(O)ccc2cc(S(=O)(=O)O)ccc12`, the outcome in experiment [1], in experiment [2], in [18], in experiment [5], in experiment [7] and in [8] was inactive. For the same compound, the outcome in experiment [9], in experiment [10], in experiment [11], in experiment [12], in experiment [13] and in [14] was inactive. For the same compound, the outcome in experiment [15], in [16] and in experiment [17] was inactive.
As for `CN1CCN(Cc2cc(-c3ccc4[nH]c(=O)oc4c3)co2)[C@@H](c2ccc(F)cc2)C1`, the result in [1], in experiment [2], in [3], in experiment [4], in [5] and in experiment [6] was inactive. Further, the compound was classed as inactive in experiment [8], in experiment [11], in [12], in [13], in experiment [14] and in experiment [16]. Besides, in [17], the call was inactive. Moreover, the AC50 was 25.6 µM (active) in experiment [19] and 25.7 µM (active) in [15].
Consider `NCC1(Cc2noc(=O)[nH]2)CCCCC1`, for which the AC50 in [1] is 0.226 µM (active). Moreover, the result in experiment [2], in [3], in experiment [5], in [6], in [8] and in experiment [9] was inactive. Further, the result in experiment [10], in experiment [11], in experiment [12], in experiment [13], in [14] and in [19] was inactive. Moreover, the result in experiment [15] and in experiment [17] was inactive.
Take `Cc1cccc([N+](=O)[O-])c1C`: the result in experiment [1], in [2], in [3], in experiment [4], in experiment [5] and in experiment [6] was inactive. The outcome in experiment [7], in experiment [8], in experiment [9], in [20], in experiment [11] and in experiment [12] was inactive. For the same compound, the result in experiment [13], in [14], in experiment [15], in [16] and in experiment [17] was inactive.
